From PubChem BioAssay (Tox21)
Values joined by “and” are separate entries in the source; they are usually repeats but may differ in a detail not shown here. Equal entries are not always repeated. Records with an inconclusive call do not appear. A structure can be active in one record and inactive in another. Active and inactive are the calls of the source. Calls come from the whole dose curve; as a rule, active = well fitted curve in the direction sought with a large enough effect in the repeat runs; inconclusive = weak or mixed curves; inactive = no such curve, though single readings can be large; an effect the other way counts as inactive or inconclusive.

How the values were obtained:
[1] = A CellTox Green Cytotoxicity Assay to monitor cytotoxicity in HEK293 cells - 40 hour (AID 1224871); note: nearly all actives have a fitted effect of over 45% in size; note: potency is the fitted concentration of half-maximal effect
Outline: (§1)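 Real-time, in one plate: 600 HEK293 cells/well with dead-cell DNA dye, pinned compound after 5 h, 37 C incubation over 40 h; viable cells give no appreciable fluorescence.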

[2] = qHTS RealTime-Glo MT Cell Viability Assay in HEK293 cells - 16 hour (AID 1224872); note: nearly all actives have a fitted effect of over 50% in size; note: potency is the fitted concentration of half-maximal effect
Outline: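 Reads taken at 0, 8, 16, 24, 32 and 40 h from the same wells. HEK293 cells (600/well) carried RealTime-Glo reagents from seeding, with compound added after a 5 h settle at 37 C.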

[3] = qHTS RealTime-Glo MT Cell Viability Assay in HEK293 cells - 40 hour (AID 1224874); conditions: RealTime-Glo luminescence; max response: stronger effect = lower value; note: nearly all actives have a fitted effect of over 50% in size; note: potency is the fitted concentration of half-maximal effect
Outline: (§2)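 Kinetic, non-lysing viability readout. Seed HEK293 (600/well) with reagent, incubate 5 h at 37 C/5% CO2, pin 23 nL compound in DMSO, incubate at 37 C, read luminescence at 0, 8, 16, 24, 32, 40 h.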

[4] = A CellTox Green Cytotoxicity Assay to monitor cytotoxicity in HEK293 cells - 24 hour (AID 1224875); note: nearly all actives have a fitted effect of over 45% in size; note: potency is the fitted concentration of half-maximal effect
Outline: as §1

[5] = A CellTox Green Cytotoxicity Assay to monitor cytotoxicity in HepG2 cells - 16 hour (AID 1224876); note: nearly all actives have a fitted effect of over 45% in size; note: potency is the fitted concentration of half-maximal effect
Outline: (§3)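 Cytotoxicity was tracked as dead-cell DNA fluorescence in HepG2 cells treated with test compounds at 37 C; each time-point value comes from one kinetic series spanning 0, 8, 16, 24, 32 and 40 h.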

[6] = qHTS RealTime-Glo MT Cell Viability Assay in HepG2 cells - 32 hour (AID 1224877); note: nearly all actives have a fitted effect of over 55% in size; note: potency is the fitted concentration of half-maximal effect
Outline: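 HepG2 suspension premixed with RealTime-Glo reagents is plated at 600 cells per well and left 5 h at 37 C/5% CO2. Compounds in DMSO then go in, and bioluminescence reflecting viable cell number is recorded over 40 h.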

[7] = A CellTox Green Cytotoxicity Assay to monitor cytotoxicity in HepG2 cells - 24 hour (AID 1224878); note: nearly all actives have a fitted effect of over 45% in size; note: potency is the fitted concentration of half-maximal effect
Outline: as §3

[8] = A CellTox Green Cytotoxicity Assay to monitor cytotoxicity in HepG2 cells - 40 hour (AID 1224879); note: nearly all actives have a fitted effect of over 40% in size; note: potency is the fitted concentration of half-maximal effect
Outline: as §3

[9] = qHTS RealTime-Glo MT Cell Viability Assay in HEK293 cells - 0 hour (AID 1224880)
Outline: as §2

[10] = qHTS RealTime-Glo MT Cell Viability Assay in HepG2 cells - 8 hour (AID 1224873); note: nearly all actives have a fitted effect of over 55% in size; note: potency is the fitted concentration of half-maximal effect
Outline: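 Real-time viability: cells seeded at 600 per well together with NanoLuc and cell-permeant prosubstrate, compounds added after 5 h incubation. Luminescence tracked at 0, 8, 16, 24, 32 and 40 h of exposure.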
% is set by controls: 0 for no effect and ±100 for the full control effect.

O=C(Cc1ccccc1)c1ccccc1
inactive: Potency [1] | Potency [2] | max response [3] 4.41% | Potency [4] | Potency [5] | Potency [6] | Potency [7] | Potency [8] | outcome [9]

COC(=O)Cc1ccccc1
inactive: Potency [1] | Potency [2] | max response [3] 7.1% | Potency [4] | Potency [5] | Potency [6] | Potency [7] | Potency [8] | outcome [9]

CC[N+]1(CCOC(=O)C(O)(c2ccccc2)c2ccccc2)CCCCC1
inactive: Potency [1] | Potency [2] | max response [3] 4.06% | Potency [4] | Potency [5] | Potency [6] | Potency [7] | Potency [8] | outcome [9]

CC(O)CN1CCN(CC(=O)[O-])CCN(CC(=O)[O-])CCN(CC(=O)[O-])CC1.[Gd+3] (stereo not drawn)
inactive: Potency [1] | Potency [2] | max response [3] 3.85% | Potency [4] | Potency [5] | Potency [6] | Potency [7] | Potency [8]

CCCCNC(=O)OCC#CI
active: Potency [1] 54.7 µM and 54.9 µM | Potency [2] 19.4 µM and 21.9 µM | Potency [10] 15.4 µM and 12.3 µM | Potency [3] 21.8 µM and 24.5 µM | Potency [6] 6.14 µM and 2.75 µM | Potency [8] 49 µM
inactive: Potency [5]

CN1C(=O)CN=C(c2ccccc2)c2cc([N+](=O)[O-])ccc21
inactive: Potency [1] | Potency [2] | max response [3] -12% | Potency [4] | Potency [5] | Potency [6] | Potency [7] | Potency [8] | outcome [9]

Cc1nnc(-c2ccccc2)c(=O)n1N
inactive: Potency [1] | Potency [2] | max response [3] -13.2% | Potency [4] | Potency [5] | Potency [6] | Potency [7] | Potency [8] | outcome [9]

CC(C)(C)c1ccc(CCOc2ncnc3ccccc23)cc1
inactive: Potency [1] | Potency [2] | Potency [10] | max response [3] 3.46% | Potency [5] | Potency [6] | outcome [9]

Cc1ccc2c(C)cccc2c1
inactive: Potency [1] | Potency [2] | max response [3] 4.4% | Potency [4] | Potency [5] | Potency [6] | Potency [7] | Potency [8]

CCOC(=O)c1cn2nc(OP(=S)(OCC)OCC)cc2nc1C
inactive: Potency [1] | Potency [4] | Potency [5] | Potency [6] | Potency [7] | Potency [8] | outcome [9]
active: Potency [2] 17.4 µM | Potency [3] 15.5 µM

NC(=S)c1c(Cl)cccc1Cl
inactive: Potency [1] | Potency [2] | max response [3] -2.31% | Potency [4] | Potency [5] | Potency [6] | Potency [7] | Potency [8] | outcome [9]

CCC1(C2=NCCN2)Cc2ccccc2O1 (stereo not drawn)
inactive: Potency [1] | Potency [2] | max response [3] 7.14% | Potency [4] | Potency [5] | Potency [6] | Potency [7] | Potency [8]

O=C(O)CCCOc1ccc(Cl)cc1Cl
inactive: Potency [1] | Potency [2] | max response [3] 28.1% and -0.413% | Potency [4] | Potency [5] | Potency [6] | Potency [7] | Potency [8] | outcome [9]

CCOC(=O)c1cncn1C(C)c1ccccc1 (stereo not drawn)
inactive: Potency [1] | Potency [2] | max response [3] 3.04% | Potency [4] | Potency [5] | Potency [6] | Potency [7] | Potency [8]

OCC1CO1 (stereo not drawn)
inactive: Potency [1] | Potency [2] | Potency [10] | max response [3] 0.843% and 1.08% | Potency [6] | outcome [9]
active: Potency [7] 44.4 µM

O=C(O)c1cc(Cl)ccc1Cl
inactive: Potency [1] | Potency [2] | max response [3] 8.52% | Potency [4] | Potency [5] | Potency [6] | Potency [7] | Potency [8]

Cc1cnc(C2=NC(C)(C(C)C)C(=O)N2)c(C(=O)O)c1 (stereo not drawn)
inactive: Potency [1] | Potency [2] | max response [3] 12.6% | Potency [4] | Potency [5] | Potency [6] | Potency [7] | Potency [8] | outcome [9]

CN1CC[C@]23c4c5ccc(O)c4O[C@H]2[C@@H](O)CC[C@H]3[C@H]1C5
inactive: Potency [1] | Potency [2] | max response [3] -1.3% | Potency [4] | Potency [5] | Potency [6] | Potency [7] | Potency [8] | outcome [9]

CC(C)[C@@H](C(=O)O[C@@H](C#N)c1cccc(Oc2ccccc2)c1)c1ccc(Cl)cc1
active: Potency [2] 24.9 µM
inactive: Potency [1] | Potency [5] | Potency [6] | Potency [7] | Potency [8] | outcome [9]
49.7 µM (active) and inactive: Potency [10]

O=C1NC(=O)C(=O)C(=O)N1
inactive: Potency [1] | Potency [2] | Potency [10] | max response [3] 6.33% | Potency [5] | Potency [6] | Potency [7] | Potency [8] | outcome [9]

CC(C)C1(C)N=C(c2ncccc2C(=O)O)NC1=O (stereo not drawn)
inactive: Potency [1] | Potency [2] | max response [3] 1.4% | Potency [4] | Potency [5] | Potency [6] | Potency [7] | Potency [8] | outcome [9]

CCCN(CCC)C(=O)Cc1c(-c2ccc(Cl)cc2)nc2ccc(Cl)cn12
active: Potency [2] 5.35 µM | Potency [3] 5.35 µM
inactive: Potency [1] | Potency [10] | Potency [5] | Potency [6] | Potency [7] | outcome [9]

CCCCC(CC)COC(=O)c1c(Br)c(Br)c(Br)c(Br)c1C(=O)OCC(CC)CCCC (stereo not drawn)
inactive: Potency [1] | Potency [2] | max response [3] -1.1% | Potency [4] | Potency [5] | Potency [6] | Potency [7] | Potency [8] | outcome [9]

c1ccc2c(c1)-c1cccc3cccc-2c13
inactive and 43.6 µM (active): Potency [1]
inactive: Potency [2] | max response [3] -7% and -12.1% | Potency [4] | Potency [5] | Potency [6] | Potency [7] | Potency [8] | outcome [9]

Clc1ccccc1
inactive: Potency [1] | Potency [2] | Potency [10] | max response [3] -1.5% | Potency [5] | Potency [6] | Potency [7] | Potency [8] | outcome [9]

Nc1ccccc1C(=O)OCCc1ccccc1
inactive: Potency [10] | Potency [6] | outcome [9]
active: Potency [1] 21.9 µM | Potency [2] 24.5 µM | Potency [3] 24.5 µM | Potency [5] 21.9 µM | Potency [7] 21.9 µM | Potency [8] 21.9 µM

CC(C)OC(=O)Cc1ccccc1
inactive: Potency [1] | Potency [2] | max response [3] 5.49% | Potency [4] | Potency [5] | Potency [6] | Potency [7] | Potency [8]

CCCCC(CC)CO[N+](=O)[O-] (stereo not drawn)
inactive: Potency [1] | Potency [2] | max response [3] -1.82% | Potency [4] | Potency [5] | Potency [6] | Potency [7] | Potency [8] | outcome [9]

CCCN(CCC)c1c([N+](=O)[O-])cc(C(C)C)cc1[N+](=O)[O-]
inactive: Potency [1] | Potency [2] | max response [3] 9.58% | Potency [4] | Potency [5] | Potency [6] | Potency [7] | Potency [8] | outcome [9]

CC(C)(C)NCC(O)c1ccccc1Cl (stereo not drawn)
inactive: Potency [1] | Potency [2] | max response [3] 4.08% | Potency [4] | Potency [5] | Potency [6] | Potency [7] | Potency [8]

COc1cc(CC(C)N)c(OC)cc1Br (stereo not drawn)
inactive: Potency [1] | Potency [2] | Potency [10] | Potency [4] | Potency [5] | Potency [6]

CCOP(=S)(OCC)SCSc1cc(Cl)ccc1Cl
inactive: Potency [1] | Potency [2] | max response [3] 0.23% | Potency [4] | Potency [5] | Potency [6] | Potency [7] | Potency [8]

O=C(O)COc1cc(Cl)c(Cl)cc1Cl
inactive: Potency [1] | Potency [2] | max response [3] 6.38% | Potency [4] | Potency [5] | Potency [6] | Potency [7] | Potency [8] | outcome [9]
active: Potency [3] 15.5 µM

CCC(C)(C)c1ccc(O)c(C(C)(C)CC)c1
active: Potency [1] 43.2 µM and 15.5 µM | Potency [2] 43.2 µM | Potency [3] 43.2 µM | Potency [4] 43.2 µM and 17.4 µM | Potency [5] 24.3 µM | Potency [7] 34.3 µM | Potency [8] 38.5 µM
inactive: max response [3] -21.8% | Potency [6] | outcome [9]

COc1ccc(C(=O)c2c(C)n(CCN3CCOCC3)c3ccccc23)cc1
inactive: Potency [1] | Potency [2] | Potency [10] | Potency [6] | outcome [9]

Nc1cccc2ccccc12
inactive: Potency [1] | Potency [2] | max response [3] -9.7% and -1.99% | Potency [4] | Potency [5] | Potency [6] | Potency [7] | Potency [8] | outcome [9]
